The results in this text go back to the antibiotic and cytotoxicity screens of Wong et al. (2023).

Among all 39,000 compounds or so, about 3,300 (8.5%) were called active. Many of the other results were omitted from the sample, so actives are more common in it than they were.

For this experiment, the system named is HepG2. Kind of experiment: cytotoxicity call (relative viability < 0.9). As to conditions: 10 µM.
As for `COc1cccc(S(=O)(=O)N(C)C[C@H]2Oc3cc(C4=CCCC4)ccc3S(=O)(=O)N([C@@H](C)CO)C[C@@H]2C)c1`, the cytotoxicity call is “inactive”. The result for `Cc1noc(C)c1NC(=O)N(C)C[C@H]1OCCCC[C@@H](C)Oc2ccc(NC(=O)Cc3ccccc3)cc2C(=O)N([C@@H](C)CO)C[C@@H]1C` reads “inactive”. With `C[C@H](CO)N1C[C@H](C)[C@@H](CN(C)Cc2ccc(-c3ccccc3)cc2)OCc2ccccc2-c2c(n(C)c3ccccc23)C1=O`, the cytotoxicity call was “inactive”. Regarding `Cc1cc(O)cc(C)c1Cl` [listing 2 of 2 here], the cytotoxicity call is “active”. The result for `CNC(=O)CN(C#N)c1nc(C)cc(C)n1` reads “inactive”; that for `CC(C)NC(=O)Nc1ccc2c(c1)C(=O)N([C@@H](C)CO)C[C@@H](C)[C@H](CN(C)Cc1ccc(-c3ccccc3)cc1)O2`, “inactive”; that for `COc1ccc(S(=O)(=O)Nc2ccc3c(c2)CC(=O)N([C@H](C)CO)C[C@@H](C)[C@@H](CN(C)Cc2ccc(Cl)c(Cl)c2)O3)cc1`, “active”. The entry for `C[C@H]1CCCCO[C@H](CN(C)S(=O)(=O)c2ccccc2)[C@@H](C)CN([C@@H](C)CO)C(=O)c2cc(NC(=O)Nc3ccc(C(F)(F)F)cc3)ccc2O1` is “active”; for `O=C(NO)c1cccc(C(=O)N/N=C/[C@H](O)[C@@H](O)[C@H](O)[C@H](O)CO[C@H]2O[C@H](CO)[C@H](O)[C@H](O)[C@H]2O)c1` it is “inactive”. The result for `Clc1ccc(/C=N/Cc2ccc(-c3cccs3)s2)cc1` reads “active”.

Regarding `Cc1noc(C)c1S(=O)(=O)Nc1ccc2c(c1)CC(=O)N([C@H](C)CO)C[C@H](C)[C@@H](CN(C)Cc1ccc(-c3ccccc3)cc1)O2`, the cytotoxicity call was “active”.

Regarding `CCCCCCCCCCCCCCCc1cccc(OCC)c1C(=O)Nc1ccc(Cl)c(C(F)(F)F)c1`, the cytotoxicity call was “inactive”. The result for `C[C@@H]1CN([C@@H](C)CO)C(=O)c2c(c3ccccc3n2C)-c2ccccc2CO[C@H]1CN(C)Cc1ccccc1` reads “active”; that for `C[C@H]1CCCCO[C@H](CN(C)Cc2ccc3c(c2)OCO3)[C@@H](C)CN([C@@H](C)CO)C(=O)c2cc(NS(=O)(=O)c3ccccc3)ccc2O1`, “inactive”.

For the compound `C[C@H](CO)N1C[C@H](C)[C@@H](CN(C)C(=O)Nc2ccc(F)cc2)OCCCC[C@H](C)Oc2ccc(NS(=O)(=O)c3ccc(Cl)cc3)cc2C1=O`, the cytotoxicity call is “inactive”.

As to `COc1ccc(S(=O)(=O)Nc2ccc3c(c2)C(=O)N([C@@H](C)CO)C[C@@H](C)[C@@H](CN(C)S(=O)(=O)c2cn(C)cn2)OCCCC[C@@H](C)O3)cc1`, the cytotoxicity call is “inactive”. The result for `C[C@@H]1CCCCO[C@H](CN(C)C(=O)Cc2ccccc2)[C@@H](C)CN([C@H](C)CO)C(=O)c2cc(NC(=O)Cc3ccccc3)ccc2O1` reads “inactive”; that for `C[C@@H]1CCCCO[C@@H](CN(C)C(=O)NC2CCCCC2)[C@@H](C)CN([C@@H](C)CO)C(=O)c2cc(NS(=O)(=O)c3cccs3)ccc2O1`, “inactive”; that for `C/C=C/c1ccc2c(c1)O[C@H](CN(C)S(=O)(=O)c1ccccc1OC)[C@@H](C)CN([C@H](C)CO)S2(=O)=O`, “inactive”. The entry for `COc1ccccc1NC(=O)N(C)C[C@H]1Oc2ncc(Br)cc2C(=O)N([C@H](C)CO)C[C@H]1C` is “inactive”; for `C[C@H](CO)N1C[C@H](C)[C@H](CN(C)S(=O)(=O)c2cccs2)Oc2ccc(NC(=O)c3ccncc3)cc2C1=O` it is “inactive”; for `COc1ccc([Si](C)(C)[C@H]2[C@H](CCn3cc([C@H](O)c4ccccc4)nn3)O[C@@]3(C(=O)N(Cc4ccc(N5C(=O)c6cccc7cccc5c67)cc4)c4ccccc43)[C@@H]2C)cc1` it is “inactive”. Turning to `C[C@H](CO)N1C[C@H](C)[C@H](CN(C)Cc2ccc(Cl)c(Cl)c2)Oc2ccc(NC(=O)CCCCCC(=O)Nc3ccccc3N)cc2CC1=O`, the cytotoxicity call was “inactive”. The entry for `C[C@H]1CN([C@@H](C)CO)C(=O)Cc2cc(NC(=O)Cc3cn(C)c4ccccc34)ccc2O[C@@H]1CN(C)C(=O)Nc1ccc(C(F)(F)F)cc1` is “inactive”. The result for `C[C@@H]1CN([C@H](C)CO)C(=O)c2cc(NC(=O)NC3CCCCC3)ccc2O[C@H]1CN(C)Cc1ccc(-c2ccccc2)cc1` reads “inactive”; that for `COc1ccc(NC(=O)Nc2ccc3c(c2)C(=O)N([C@H](C)CO)C[C@@H](C)[C@H](CN(C)Cc2ccc4c(c2)OCO4)OCCCC[C@@H](C)O3)cc1`, “inactive”.

`CC[C@H](C#CCN1CCOCC1)OC(C)=O`: the cytotoxicity call was “inactive”. The entry for `COc1cccn(CC(=O)N2CCO[C@@H](CCN)C2)c1=O` is “inactive”; for `C[C@@H]1CN([C@H](C)CO)C(=O)c2cc(NC(=O)Nc3ccc(F)cc3)ccc2O[C@@H](C)CCCCO[C@H]1CN(C)Cc1ccccc1` it is “active”; for `C[C@@H]1CN([C@@H](C)CO)C(=O)c2cc(NC(=O)Nc3ccc4c(c3)OCO4)ccc2O[C@H]1CN(C)Cc1ccc(C(F)(F)F)cc1` it is “inactive”. The result for `C[C@@H]1CCCCO[C@@H](CN(C)C(=O)Nc2ccc(C(F)(F)F)cc2)[C@H](C)CN([C@@H](C)CO)C(=O)c2cc(NC(=O)NC3CCCCC3)ccc2O1` reads “inactive”; that for `Cc1cc(O)cc(C)c1Cl` [listing 1 of 2 here], “inactive”.

For the compound `CC(C)(C)S(=O)N1Cc2cc(C(=O)N3CCN(Cc4ccccc4)CC3)nc(-c3cccc(-c4cc5ccccc5o4)c3)c2[C@H]1CCO` (stereo partly specified), the cytotoxicity call was “active”. Turning to `CC1C(=O)CCC2C1(C)CCC1C2(C)CCC2(C)C3CC(C)(C)CCC3(C)CCC12C` (stereo unspecified), the cytotoxicity call was “inactive”. The result for `COc1ccc(NC(=O)Nc2ccc3c(c2)C(=O)N([C@H](C)CO)C[C@@H](C)[C@@H](CN(C)Cc2ccc(-c4ccccc4)cc2)O3)cc1` reads “active”; that for `O=C(N[C@H]1C=C[C@@H](CC(=O)N2CCOCC2)O[C@@H]1CO)c1ccccn1`, “inactive”. The entry for `C[C@H](CO)N1C[C@H](C)[C@@H](CN(C)Cc2cccc3c2OCCCO3)OCc2cn(nn2)CCCC1=O` is “inactive”; for `COCCN1C(=O)C2=C(C1=O)[C@H]1N(C)c3ccccc3[C@@]13C[C@@H](CO)N(C(C)=O)C3=N2` it is “inactive”. The result for `CCOc1ccc(-n2c([C@@H](C)N(Cc3cccnc3)C(=O)Cc3ccc(F)c(C(F)(F)F)c3)nc3ncccc3c2=O)cc1` reads “inactive”; that for `C[C@H]1CN([C@@H](C)CO)S(=O)(=O)c2ccc(-c3cncnc3)cc2O[C@H]1CN(C)C(=O)Cc1ccncc1`, “inactive”; that for `COc1ccc(-c2coc3c(O)c(O)c(OC)cc3c2=O)cc1`, “active”.

On to `O=C(/C=C/c1ccc(O)c(O)c1)O[C@@H]1C[C@@](O)(C(=O)O)C[C@@H](O)[C@@H]1O`, for which the cytotoxicity call was “active”.

For the compound `C[C@@H]1CN([C@H](C)CO)C(=O)c2cc(NS(=O)(=O)c3ccc(Cl)cc3)ccc2O[C@@H]1CN(C)Cc1ccc(Oc2ccccc2)cc1`, the cytotoxicity call is “active”. The entry for `COc1ccc([C@@H](N)c2ccccc2)cc1` is “inactive”; for `CN1CCN(C(=O)C[C@@H]2CC[C@H]3[C@@H](COC[C@H](O)CN3Cc3ccc(Oc4ccccc4)cc3)O2)CC1` it is “inactive”; for `C[C@H](O)C#Cc1cnc2c(c1)C(=O)N([C@@H](C)CO)C[C@H](C)[C@H](CN(C)C(=O)Nc1ccc(C(F)(F)F)cc1)O2` it is “inactive”.

Consider `O=C(O)c1ccc2ccccc2c1`, for which the cytotoxicity call is “inactive”. The entry for `O=C(C[C@@H]1C[C@@H]2c3cc(NC(=O)NC4CCCC4)ccc3O[C@@H]2[C@@H](CO)O1)NCc1ccc(-c2ccccc2)cc1` is “inactive”; for `C[C@H]1CN([C@@H](C)CO)C(=O)c2cccc(NC(=O)c3ccc(-c4nccs4)cc3)c2O[C@@H]1CN(C)CC1CCCCC1` it is “inactive”. The entry for `C[C@H]1CN([C@@H](C)CO)C(=O)c2cccc(NS(=O)(=O)c3ccc(Cl)cc3)c2O[C@@H]1CN(C)Cc1ccc(C(=O)Nc2ccccc2N)cc1` is “inactive”; for `COc1ccc2c3c([nH]c2c1)[C@H](CO)N(C[C@]13CCN(CC1)CC1CCCC1)S(=O)(=O)c1cn(cn1)C` it is “inactive”; for `C[C@@H]1CCCCO[C@@H](CN(C)S(=O)(=O)c2cccs2)[C@@H](C)CN([C@H](C)CO)C(=O)c2cc(NS(=O)(=O)c3cn(C)cn3)ccc2O1` it is “inactive”. On to `C[C@@H]1CN([C@@H](C)CO)C(=O)c2ccccc2-c2ccccc2CO[C@@H]1CN(C)Cc1ccc(-c2ccccc2)cc1`, for which the cytotoxicity call was “inactive”. The result for `C[C@@H]1COC(=O)[C@@H](NC(=O)OCC2c3ccccc3-c3ccccc32)CC=CC[C@H](CC(=O)NCCO)C(=O)N1` reads “inactive”; that for `CC(C)NC(=O)Nc1cccc2c1O[C@@H](CN(C)S(=O)(=O)c1ccc(Cl)cc1)[C@@H](C)CN([C@H](C)CO)C2=O`, “inactive”.

Turning to `COc1cc2nc(N3CCCN(Cc4ccccc4)CC3)nc(Nc3ccc(F)c(Cl)c3)c2cc1OC`, the cytotoxicity call is “active”. The result for `C[C@@H]1CN([C@@H](C)CO)C(=O)CCCn2cc(nn2)CO[C@H]1CN(C)C(=O)Nc1ccnc(N2CCOCC2)c1` reads “inactive”. The entry for `C[C@H](CO)N1C[C@H](C)[C@@H](CN(C)C(=O)Nc2ccc3c(c2)OCO3)Oc2ccc(NS(C)(=O)=O)cc2C1=O` is “inactive”; for `CCOC(=O)[C@@H]1C(Cc2ccccc2)=CN(CCc2ccc(OC)c(OC)c2)C(=O)N1c1ccc(OC)cc1` it is “inactive”; for `COc1cccc(S(=O)(=O)N(C)C[C@@H]2Oc3ncc(-c4cccc(C(=O)N(C)C)c4)cc3C(=O)N([C@@H](C)CO)C[C@H]2C)c1` it is “inactive”.

For `COc1ccc(NC(=O)Nc2ccc3c(c2)C(=O)N([C@H](C)CO)C[C@H](C)[C@@H](CN(C)C(=O)Nc2ccc4c(c2)OCO4)OCCCC[C@H](C)O3)cc1`, the cytotoxicity call was “active”. With `C[C@@H]1CN([C@H](C)CO)C(=O)c2cccc(NS(=O)(=O)c3cccs3)c2O[C@H]1CN(C)C(=O)Nc1cccc2ccccc12`, the cytotoxicity call was “inactive”. The result for `CNCc1ccccc1.Cl` reads “inactive”; that for `C[C@H](NC(=O)N(C)C[C@@H]1OCc2ccccc2-c2ccccc2C(=O)N([C@H](C)CO)C[C@@H]1C)c1ccccc1`, “inactive”; that for `CC(C)(C)CC(C)(C)c1cc(Cc2cc(C(C)(C)CC(C)(C)C)cc(-n3nc4ccccc4n3)c2O)c(O)c(-n2nc3ccccc3n2)c1` [listing 1 of 2 here], “inactive”. The result for `CC(C)(C)CC(C)(C)c1cc(Cc2cc(C(C)(C)CC(C)(C)C)cc(-n3nc4ccccc4n3)c2O)c(O)c(-n2nc3ccccc3n2)c1` [listing 2 of 2 here] reads “inactive”; that for `CC(C)NC(=O)Nc1cccc2c1O[C@H](CN(C)Cc1ccc(-c3ccccc3)cc1)[C@@H](C)CN([C@@H](C)CO)C2=O`, “active”; that for `COc1ccc(NC(=O)N(C)C[C@@H]2Oc3ncc(C#CC(C)C)cc3C(=O)N([C@@H](C)CO)C[C@H]2C)cc1`, “inactive”. The entry for `C[C@H]1CN([C@@H](C)CO)C(=O)Cc2cc(NC(=O)Nc3cccc4ccccc34)ccc2O[C@@H]1CN(C)Cc1ccc(-c2ccccc2)cc1` is “inactive”. Take `CN1N=C(N)c2cn([C@@H]3O[C@H](COP(=O)(O)O)[C@@H](O)[C@H]3O)c3ncnc1c23`: the cytotoxicity call is “inactive”. The result for `C[C@H](CO)N1C[C@H](C)[C@@H](CN(C)Cc2ccc(C(=O)Nc3ccccc3N)cc2)Oc2ccc(NC(=O)Nc3cccc4ccccc34)cc2C1=O` reads “inactive”.
